# Measured values taken from the supplement of paper PMC8728848.
# The sample as a whole holds a higher share of the strongest signals than the screen did.
# Assays:
# Assay in all cases: glycan array binding signal (z-score within array); higher = stronger binding
# Details in all cases: glycan notation: IUPAC condensed, linker removed
# Fuc(a1-2)Gal(b1-3)GalNAc = target: Fuc(a1-2)Gal(b1-3)GalNAc
# In short: (§1)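 Negative Z-scores can be read as non-binding. The Z-score is calculated within each array and then averaged across arrays of one protein sequence at different concentrations or buffers and across linkers. Arrays, 3228 in all, were curated from the Consortium for Functional Glycomics database and kept only where the protein sequence was available.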
# Fuc(a1-2)Gal(b1-4)Glc = target: Fuc(a1-2)Gal(b1-4)Glc
# In short: as §1
# [1] = target: Fuc(a1-2)[Gal(a1-3)]Gal(b1-3)GlcNAc
# In short: as §1
# [2] = target: Fuc(a1-2)[Gal(a1-4)]Gal(b1-4)GlcNAc
# In short: as §1
# [3] = target: Fuc(a1-3)[Gal(b1-4)]GlcNAc(b1-4)Gal(b1-4)[Fuc(a1-3)]GlcNAc(b1-4)Gal(b1-4)[Fuc(a1-3)]GlcNAc
# In short: as §1
# [4] = target: Fuc(a1-3)[Gal3S(b1-4)]Glc6S
# In short: as §1
# Gal(a1-4)Gal(b1-4)Glc = target: Gal(a1-4)Gal(b1-4)Glc
# In short: as §1
# Gal(b1-2)Gal = target: Gal(b1-2)Gal
# In short: as §1
# [5] = target: Gal(b1-3)GlcNAc(b1-3)Gal(b1-4)Glc
# In short: as §1
# [6] = target: Gal(b1-3)[Fuc(a1-4)]GlcNAc(b1-3)Gal(b1-4)[Fuc(a1-3)]GlcNAc
# In short: as §1
# GalNAc(b1-3)Gal = target: GalNAc(b1-3)Gal
# In short: as §1
# [7] = target: GlcNAc(b1-2)Man(a1-3)[GlcNAc(b1-2)Man(a1-6)]Man(b1-4)GlcNAc(b1-4)GlcNAc
# In short: as §1
# GlcNAc(b1-3)Man = target: GlcNAc(b1-3)Man
# In short: as §1
# GlcNAc(b1-6)GalNAc = target: GlcNAc(b1-6)GalNAc
# In short: as §1
# Kdn(a2-3)Gal(b1-4)GlcNAc = target: Kdn(a2-3)Gal(b1-4)GlcNAc
# In short: as §1
# [8] = target: Man(a1-2)Man(a1-3)[Man(a1-2)Man(a1-6)]Man
# In short: as §1
# [9] = target: Neu5Ac(a2-3)Gal(b1-3)GalNAc(b1-3)Gal(a1-4)Gal(b1-4)Glc
# In short: as §1
# [10] = target: Neu5Ac(a2-3)Gal(b1-3)GalNAc6S
# In short: as §1
# [11] = target: Neu5Ac(a2-3)Gal(b1-4)GlcNAc(b1-6)[Neu5Ac(a2-3)Gal(b1-3)]GalNAc
# In short: as §1
# [12] = target: Neu5Ac(a2-6)Gal(b1-4)GlcNAc(b1-2)Man(a1-3)[GlcNAc(b1-2)Man(a1-6)]Man(b1-4)GlcNAc(b1-4)GlcNAc
# In short: as §1
# [13] = target: Neu5Ac(a2-6)Gal(b1-4)GlcNAc(b1-2)Man(a1-6)[GlcNAc(b1-2)Man(a1-3)]Man(b1-4)GlcNAc(b1-4)GlcNAc
# In short: as §1
# [14] = target: Neu5Ac(a2-6)GalNAc(b1-4)GlcNAc
# In short: as §1
binder,measurement,setting,value
"LSECtin (Homo sapiens), Q6UXB4 (protein) MEQESALRELRERVTQGLAEAGRGREDVRTELFRALEAVRLQNNSCEPCPTSWLSFEGSCYFFSVPKTTWAAAQDHCADASAHLVIVGGLDEQGFLTRNTRGRGYWLGLRAVRHLGKVQGYQWVDGVSLSFSHWNQGEPNDAWGRENCVMMLHTGLWNDAPCDSEKDGWICEKKAQLLTPPSALEPRPLQHVVSWGLLTSLAPGADCQRVFSSSSTAAESQKHLAQHSPVQPSAWALGPPCRPHPNSTHADPT",glycan array binding signal (z-score),Fuc(a1-2)Gal(b1-3)GalNAc,-0.303
same,glycan array binding signal (z-score),Fuc(a1-2)Gal(b1-4)Glc,3.15
same,glycan array binding signal (z-score),[1],-0.278
same,glycan array binding signal (z-score),[2],2.9
same,glycan array binding signal (z-score),[3],-0.279
same,glycan array binding signal (z-score),[4],0.092
same,glycan array binding signal (z-score),Gal(a1-4)Gal(b1-4)Glc,-0.309
same,glycan array binding signal (z-score),Gal(b1-2)Gal,-0.302
same,glycan array binding signal (z-score),[5],-0.295
same,glycan array binding signal (z-score),[6],-0.241
same,glycan array binding signal (z-score),GalNAc(b1-3)Gal,-0.287
same,glycan array binding signal (z-score),[7],5.09
same,glycan array binding signal (z-score),GlcNAc(b1-3)Man,0.057
same,glycan array binding signal (z-score),GlcNAc(b1-6)GalNAc,-0.174
same,glycan array binding signal (z-score),Kdn(a2-3)Gal(b1-4)GlcNAc,-0.308
same,glycan array binding signal (z-score),[8],0.406
same,glycan array binding signal (z-score),[9],-0.275
same,glycan array binding signal (z-score),[10],-0.307
same,glycan array binding signal (z-score),[11],-0.297
same,glycan array binding signal (z-score),[12],5.63
same,glycan array binding signal (z-score),[13],5.21
same,glycan array binding signal (z-score),[14],-0.301
